Laboratory results taken from PubChem BioAssay (NCATS).
Inconclusive results are not listed. Activity calls are given as the source filed them. Calls follow the shape of the dose curve; as a rule, active = well fitted curve in the direction sought with a large enough effect; inconclusive = small, poorly fitted or top-dose-only effect, or another doubt; inactive = no such curve, though single readings can be large; an effect the other way counts as inactive or inconclusive.

Key:
Tov-21-G = assay: Primary qHTS to identify gynecologic anti-cancer compounds using libraries of approved drugs and bioactive compounds (AID 1345084); details: Gynecologic cancer cell panel viability, ATPlite luminescence, 48 h; series mostly up to 57.5 µM; also: nearly all actives have a fitted effect of over 55% in size
Procedure, shortened: (§1)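 Cytotoxicity screen measuring ATP content by luciferase luminescence. Each compound is applied at five concentrations for 48 h at 37 C with 5% CO2.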

Tov112D = assay: as above; details: Gynecologic cancer cell panel viability, ATPlite luminescence, 48 h; series mostly up to 57.5 µM
Procedure, shortened: as §1

[1] = Drug repurposing screens with cells derived from glioblastoma tumor samples (AID 1345199); details: GBM patient neurospheres viability, ATP luminescence, 48 h; also: nearly all actives have a fitted effect of over 40% in size
Procedure, shortened: (§2)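 Four patient lines of CD133+ GBM neurospheres were screened at several concentrations; hits were retested in those lines plus three slower-growing GBM lines, using 48-hour treatment and ATP-based viability.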

astro = assay: as above; details: viability, ATP luminescence, 48 h; series mostly up to 45.9 µM
Procedure, shortened: as §2

[2] = at 45.9 µM (top of the series), tumour line B
[3] = at 45.9 µM (top of the series), tumour line D
[4] = at 46 µM (top of the series), tumour line A
[5] = at 46.1 µM (top of the series), tumour line C
[6] = at 20 µM (top of the series), tumour line C
[7] = at 21.2 µM (top of the series), tumour line B
[8] = at 21.2 µM (top of the series), tumour line D
[9] = at 21.3 µM (top of the series), tumour line A

Measured: activity, negative = cell killing
% is scaled to controls: 0 for no effect and ±100 for the full control effect.

OCCN1C[C@H](O)[C@@H](O)[C@H](O)[C@H]1CO
inactive: Tov-21-G | Tov112D | [1]; [2] -4.15% | [1]; [3] -2.64% | [1]; [4] -17.7% | [1]; [5] -28.1% | astro

NS(=O)(=O)c1cc2c(cc1C(F)(F)F)NCNS2(=O)=O
inactive: Tov-21-G | Tov112D | [1]; [6] -8.4% | [1]; [7] 8.4% | [1]; [8] -16.1% | [1]; [9] -5.19% | astro

CCN(CC)CCc1nc(-c2ccccc2)no1
inactive: Tov-21-G | Tov112D | [1]; [6] -35.3% | [1]; [7] 0.0715% | [1]; [8] 5.97% | [1]; [9] -18.4% | astro

CC(O)CCCCn1c(=O)c2c(ncn2C)n(C)c1=O (centres undefined)
inactive: Tov-21-G | Tov112D | [1]; [2] -11.9% | [1]; [3] -16.4% | [1]; [4] -31.9% | [1]; [5] -1.44%

COC(=O)N/N=C/c1c[n+]([O-])c2ccccc2[n+]1[O-]
inactive: Tov-21-G | Tov112D | [1]; [2] 3.32% | [1]; [3] -10.1% | [1]; [4] -9.78% | [1]; [5] 2.7% | astro

O=C(O)CNC(=O)c1ccccc1I
inactive: Tov-21-G | Tov112D | [1]; [2] -1.24% | [1]; [3] 4.71% | [1]; [4] -24.5% | [1]; [5] -16.1% | astro

CC(=O)NCc1c(I)c(NC(C)=O)c(I)c(C(=O)O)c1I
inactive: Tov-21-G | Tov112D | [1]; [2] -9.68% | [1]; [3] -11.6% | [1]; [4] -20.1% | [1]; [5] -11.1% | astro

CN[C@@H]1[C@@H](O)[C@@H](O[C@@H]2[C@H](O)[C@H](O[C@H]3OC(CN)=CC[C@H]3N)[C@@H](N)C[C@H]2N)OCC1(C)O (some centres undefined)
inactive: Tov-21-G | Tov112D | [1]; [2] -0.265% | [1]; [3] 7.79% | [1]; [4] -24.3% | [1]; [5] -7.7% | astro

CC(=O)Oc1cccc(O)c1
inactive: Tov-21-G | Tov112D | [1]; [2] -1.54% | [1]; [3] -17.1% | [1]; [4] -23.9% | [1]; [5] -11% | astro

CCCCCCCC(=O)OCC(O)CO (centres undefined)
inactive: Tov-21-G | Tov112D | [1]; [2] -0.0604% | [1]; [3] -12.6% | [1]; [4] -23.4% | [1]; [5] -3.44% | astro

CC1(C)S[C@@H]2[C@H](NC(=O)C(C(=O)O)c3ccccc3)C(=O)N2[C@H]1C(=O)O (some centres undefined)
inactive: Tov-21-G | Tov112D | [1]; [2] 2.69% | [1]; [3] -6.27% | [1]; [4] -8.84% | [1]; [5] 7.57% | astro

CN1C(C)(C)CCCC1(C)C
inactive: Tov-21-G | Tov112D | [1]; [2] -6.99% | [1]; [3] 3.96% | [1]; [4] -29.4% | [1]; [5] -8.74% | astro

C[N+]1(C)CCCC(OC(=O)C(O)(c2ccccc2)c2ccccc2)C1 (centres undefined)
inactive: Tov-21-G | Tov112D | [1]; [6] -3.92% | [1]; [7] -7.65% | [1]; [8] 4.26% | [1]; [9] -24.7% | astro

CC(C(=O)O)c1ccc2c(c1)Cc1cccnc1O2 (centres undefined)
inactive: Tov-21-G | Tov112D | [1]; [2] 1.78% | [1]; [3] -8.91% | [1]; [4] -13.1% | [1]; [5] -25.1% | astro

COc1ccc(-c2cc(=O)c3c(O)cc(O[C@@H]4O[C@H](CO[C@@H]5O[C@@H](C)[C@H](O)[C@@H](O)[C@H]5O)[C@@H](O)[C@H](O)[C@H]4O)cc3o2)cc1O
inactive: Tov-21-G | Tov112D | [1]; [2] -6.79% | [1]; [3] 0.355% | [1]; [4] -29.8% | [1]; [5] 3.81% | astro

O=C(O)c1cc(=O)c2ccccc2o1
inactive: Tov-21-G | Tov112D | [1]; [2] -4.66% | [1]; [3] -22.4% | [1]; [4] -22.8% | [1]; [5] -14.3% | astro

COCC(=O)Nc1c(I)c(C(=O)NCC(O)CO)c(I)c(C(=O)N(C)CC(O)CO)c1I (centres undefined)
inactive: Tov-21-G | Tov112D | [1]; [6] 5.9% | [1]; [7] -2.18% | [1]; [8] -2.4% | [1]; [9] -10.5% | astro

CC(=O)N(CC(O)CO)c1c(I)c(C(=O)NCC(O)CO)c(I)c(C(=O)NCC(O)CO)c1I (centres undefined)
inactive: Tov-21-G | Tov112D | [1]; [2] -2.73% | [1]; [3] -8.17% | [1]; [4] -31.6% | [1]; [5] -23.8% | astro

CC(C)NC[C@@H](O)COc1ccc(CC(N)=O)cc1
inactive: Tov-21-G | Tov112D | [1]; [2] -18.7% | [1]; [3] 5.31% | [1]; [4] 1.1% | [1]; [5] -9.77% | astro

Cn1c([N+](=O)[O-])cnc1COC(N)=O
inactive: Tov-21-G | Tov112D | [1]; [2] -9.55% | [1]; [3] -8.48% | [1]; [4] -18.6% | [1]; [5] -20.8% | astro
